About 530 (0.24%) of roughly 220,000 compounds were called active. The list comes from a sample in which actives are over-represented; it also holds similar structures and randomly drawn compounds. Entries with a potency or affinity are not part of this list. Values without a mark were called inactive. Rule as the data show it: active = inhibition above about 13%; inconclusive = no clear call, values can overlap the other calls; inactive = below that.

In the assay the target is Bifunctional protein GlmU (Mycobacterium tuberculosis (strain ATCC 25618 / H37Rv)) (UniProt P9WMN3). Nature of the assay: inhibition of mycobacterial GlmU enzyme – biochemical, glucosamine-1-phosphate acetyltransferase (AID 1376).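 Also: 0% = complete reaction with vehicle and 100% = reaction without substrate.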 The note with it: M. tuberculosis GlmU acetyltransferase enzyme assay; active compounds read high;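 tested at 30 µM in the primary screen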.
Chain of Bifunctional protein GlmU (Mycobacterium tuberculosis (strain ATCC 25618 / H37Rv)) (P9WMN3 whole entry, looked up): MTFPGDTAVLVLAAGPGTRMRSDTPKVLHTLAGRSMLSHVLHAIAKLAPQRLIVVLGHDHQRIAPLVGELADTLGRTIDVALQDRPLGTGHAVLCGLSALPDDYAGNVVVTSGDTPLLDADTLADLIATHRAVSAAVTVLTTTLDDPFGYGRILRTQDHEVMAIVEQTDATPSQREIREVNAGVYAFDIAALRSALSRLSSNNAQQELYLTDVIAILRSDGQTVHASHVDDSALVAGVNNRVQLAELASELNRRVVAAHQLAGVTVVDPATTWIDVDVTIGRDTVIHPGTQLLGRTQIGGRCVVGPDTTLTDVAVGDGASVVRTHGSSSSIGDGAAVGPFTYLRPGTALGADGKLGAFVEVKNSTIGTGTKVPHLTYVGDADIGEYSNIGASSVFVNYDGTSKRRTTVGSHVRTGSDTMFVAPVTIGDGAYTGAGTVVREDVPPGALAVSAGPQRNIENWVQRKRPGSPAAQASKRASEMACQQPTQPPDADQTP
On to `O=C1C2C3C=CC(C3)C2C(=O)N1CCCCCCN1C(=O)C2C3C=CC(C3)C2C1=O` (stereo not drawn), for which the inhibition was -4.36%.

Turning to `Cc1cc(C)c(C#N)c(SCC(=O)c2cccs2)n1`, the inhibition is 3.22%.

In the case of `CCCCC1(C)OC(=O)C(=Cc2ccc(-c3ccc(Cl)c(C(=O)O)c3)o2)C(=O)O1` (stereo not drawn), the inhibition was 0.45%.

In the case of `Cc1ccc(NC(=O)Cn2sc3nc(C)cc(C)c3c2=O)c(Cl)c1`, the inhibition was 2.26%.

For `C/C(=N\OCc1ccccc1C#N)c1cc2ccccc2o1`, the inhibition is -1.63%.

Regarding `N#C/C(=C/c1ccncc1)c1nc2ccccc2s1`, the inhibition is -6.23%.

Turning to `COC(=O)/C=C/c1ccc(-n2cncn2)cc1`, the inhibition was 0.5%.

Take `CCC(C)(C)NC(=O)C(c1ccccc1)N(Cc1cccnc1)C(=O)c1csnn1` (stereo not drawn): the inhibition was 0.49%.

In the case of `CCS(=O)(=O)Nc1cccc(-c2nc3cccnc3s2)c1`, the inhibition was 14.4% (active).

`COc1ccc(C2C(C(C)=O)=C(O)C(=O)N2c2nccs2)c(OC)c1` (stereo not drawn): the inhibition was 0.3%.

For the molecule `CCOc1ccc(NC(=O)Nc2cc(C(C)C)c(O)cc2C)cc1`, the inhibition is 1.34%.

As for `CCOC(=O)C1C(=O)NC(SCC(N)=O)=C(C#N)C1c1ccccc1OCC` (stereo not drawn), the inhibition is 5.97%.

Regarding `CC(C)NC(=O)CSc1nnc2sc3ccccc3n12`, the inhibition is 7.28%.

As to `CCN(c1ccccc1)S(=O)(=O)c1ccc(OC)c(NC(=O)CN(C)C)c1`, the inhibition is -3.46%.

As to `NNC(=O)c1cncn1-c1ccc(F)cc1`, the inhibition is -2.24%.

As to `CC1=NN(c2ccccc2)C(=O)/C1=C/c1c(O)n(-c2ccc(F)c(Cl)c2)[nH]c1=O`, the inhibition was 13.6% (active).

As for `COc1ccc(/C=C2\CCc3c2nc2ccccc2c3C(=O)O)cc1OC`, the inhibition is -1.01%.

On to `Cc1ccc(S(=O)(=O)Nn2c(O)c(C=C3N=c4ccccc4=N3)sc2=S)cc1`, for which the inhibition was 0.22%.

On to `CCN(CC)C(=S)SC1=CCS(=O)(=O)C1`, for which the inhibition was -2.51%.

For the molecule `Cc1cc(=O)oc2cc(OCC#N)ccc12`, the inhibition is -3.06%.

With `Cn1c(SCc2ccccn2)nnc1-c1cnccn1`, the inhibition is 13.4% (active).

On to `Cc1ccc2c(c1)sc1nc(=O)n(-c3cccc(Cl)c3)c(=O)n12`, for which the inhibition was 38.6% (active).

On to `CCn1c(CSc2nc3ccccc3s2)nnc1SCC(=O)c1ccc(O)c(O)c1`, for which the inhibition is 5.09%.

For the molecule `Oc1ccccc1/C=N/NC1=NCCCCC1`, the inhibition was -2.12%.

Consider `Cc1cc(C(C)(C)C)oc1C(=O)N(CC(=O)NC1CCCC1)Cc1ccccc1`, for which the inhibition is -0.33%.

For the molecule `C=CCOc1c(CNc2ccc(C(=O)O)cc2)cccc1OCC`, the inhibition is -3.36%.

On to `CCCSC1=N/C(=C\c2ccc([N+](=O)[O-])o2)C(=O)S1`, for which the inhibition is 21.6% (active).

On to `CCn1c(Cc2ccccc2)nnc1SCc1cccc(C(=O)O)c1`, for which the inhibition was 1.34%.

Take `CC(C)CCN(CCC(C)C)C(=O)Cc1c(O)c2ccccc2[nH]c1=O`: the inhibition was -2.47%.

For the molecule `COc1cccc(OC)c1C(=O)N1CCN(Cc2ccccc2C(F)(F)F)CC1`, the inhibition was 3.68%.

In the case of `COC(=O)c1ccc(N=NNc2ccccc2)cc1`, the inhibition is 4.94%.

Take `Cc1ccc(C=C2C(=O)c3ccccc3C2=O)o1`: the inhibition was 2.45%.

In the case of `CCOC(=O)c1cc(-c2ccc(F)cc2)n(CC(=O)Nc2nccs2)c1C`, the inhibition was -5.76%.

Take `CCc1nnc(NC(=O)CSc2nc3c(c(=O)n2C)SC(C)C3)s1` (stereo not drawn): the inhibition was 3.46%.

For the molecule `CCS(=O)(=O)Nc1ccc(C2=NN(C(=S)Nc3ccccc3)C(c3ccco3)C2)cc1` (stereo not drawn), the inhibition was -0.65%.

In the case of `O=[N+]([O-])c1ccc2nccn2c1`, the inhibition was 2.74%.

As to `O=C(NCc1ccc(C(=O)N2CCC3(CC2)OCCO3)cc1)c1ccc2c(c1)OCO2`, the inhibition is 18.9% (active).

`CS(=O)(=O)N1CCC(C(=O)Nc2ccc(OCc3ccccc3)cc2)CC1`: the inhibition is 0.13%.

Take `COc1ccccc1N1CCN(C(=O)c2coc(=O)c(Br)c2)CC1`: the inhibition is 2.74%.

As for `CCN(CC(=O)NCc1ccc(Cl)cc1)S(=O)(=O)c1ccc(NC(C)=O)cc1`, the inhibition was -2.53%.

For the molecule `Cn1c2ccccc2c2cc(C(=O)N3CCN(CCO)CC3)sc21`, the inhibition was 12.8% (active).

With `N#C/C(=C/c1ccc(-c2ccc(S(N)(=O)=O)cc2)o1)c1nc2ccccc2s1`, the inhibition was 6.34%.

Take `COc1cccc(/C=N\n2c(C)nnc2C)c1OC`: the inhibition is 8.8%.

Regarding `CC12CC(NC(=O)N1c1ccc(C(=O)N3CCN(c4ccc(F)cc4)CC3)cc1)c1ccccc1O2` (stereo not drawn), the inhibition was -2.33%.

As to `NC(=O)CSc1nc(-c2ccccc2)nc2c1CCCC2`, the inhibition is -3.87%.

Turning to `COc1ccc(-n2c3c(cc(C(=O)N4CCC(C)CC4)c2=O)C(=O)CC(C)(C)C3)cc1`, the inhibition was 0.29%.

`O=C(O)c1ccc(N=Nc2c(O)[nH]c3cc(Cl)ccc23)cc1`: the inhibition is 11%.

Turning to `Cc1csc(N/N=C/c2ccc(O)c([N+](=O)[O-])c2)n1`, the inhibition is 13.8% (active).

Take `Cc1ccccc1Oc1ccc(NC(=O)C2CC=CCC2C(=O)O)cc1` (stereo not drawn): the inhibition was 3.98%.

For the molecule `CN(C)/C=C/C(=O)C(Cl)(Cl)Cl`, the inhibition was -0.97%.

On to `c1cnc2ccc(C(c3nnnn3C3CCCCC3)N3CCN4CCCC4C3)cc2c1` (stereo not drawn), for which the inhibition is -1.69%.

Turning to `O=C(NCCO)C(c1ccccc1)c1ccccc1`, the inhibition was -1.82%.

Take `Cc1ccc(C2C(C(=O)c3cccs3)=C(O)C(=O)N2c2nnc(C)s2)cc1` (stereo not drawn): the inhibition was 2.85%.

`COc1cccc(/C=N/n2c(-c3ccco3)nc3ccccc3c2=O)c1`: the inhibition is 12.8% (active).

Turning to `CCOc1cccc(C(=O)N(Cc2ccc(F)cc2)C2CCS(=O)(=O)C2)c1` (stereo not drawn), the inhibition is 3.65%.

Consider `Cc1cc(C(=O)NC(C)c2ccccc2)c2cc(F)ccc2n1` (stereo not drawn), for which the inhibition is 2.48%.

Turning to `CC12CCC(c3nnc(SCc4ccc(Cl)cc4)nc31)C2(C)C` (stereo not drawn), the inhibition was 7.21%.

For the molecule `O=C(Nc1cccc(N2CCCC2)c1)c1cccs1`, the inhibition was -6.15%.

For the molecule `CCCCC(=O)Nc1nc(C)c(C(C)=O)s1`, the inhibition is -1.28%.

Turning to `C/C(=N\N1CCN(C)CC1)c1ccc(Cl)c(Cl)c1`, the inhibition was -1.93%.

With `CSc1nccc(-c2c(-c3ccc(Cl)cc3)noc2C)n1`, the inhibition was 2.51%.

Turning to `O=C(CN(Cc1ccccc1)C(=O)c1cc2c(s1)CCC2)NCc1cccs1`, the inhibition is 14.9% (active).

Regarding `CCCCNC(=O)CSc1nc2ccc(N3CCOCC3)cc2c(=O)n1CCc1ccccc1`, the inhibition is -5.21%.

On to `O=C1C(=Cc2ccco2)C(=O)c2ccccc21`, for which the inhibition is 8.37%.

Consider `Cc1ccc(C)n1-c1cccc(C(=O)O)c1`, for which the inhibition is 23.5% (active).

With `CC1CN=C(NCCc2ccccc2)S1` (stereo not drawn), the inhibition was -5.97%.

For the molecule `Cc1cc(C)cc(NC(=S)NC(=O)CCN2C(=O)c3ccccc3C2=O)c1`, the inhibition is 13.3% (active).

For `Cc1cc2nccc(-c3ccco3)n2n1`, the inhibition was 13.6% (active).

Turning to `CC(=O)Nc1ccc(OCC(O)CN2CCN(c3cccc(Cl)c3)CC2)cc1` (stereo not drawn), the inhibition was -0.54%.

As for `CC1CCN(c2ncnc3ccccc23)CC1`, the inhibition was 2.04%.

`Cc1nc2ccccc2cc1C(=O)N/N=C/c1cccc([N+](=O)[O-])c1`: the inhibition is 1.15%.

On to `C=CCOc1c(CNc2cccc(C(=O)O)c2)cccc1OCC`, for which the inhibition was 17.6% (active).

As for `COc1cc2c(cc1OC)C(c1ccccc1O)N(C1CC(=O)N(c3ccccc3)C1=O)CC2` (stereo not drawn), the inhibition is 2.68%.

Take `Cc1cccc(N2C(=O)NC(=O)/C(=C/c3ccc(-c4ccc(C(=O)O)c(Cl)c4)o3)C2=O)c1`: the inhibition is -1.08%.

For the molecule `O=[N+]([O-])c1cccnc1N1CCOCC1`, the inhibition is 1.56%.

Regarding `CCOC(=O)c1cnc(-n2nc(C)cc2C)nc1Oc1ccc(C#N)cc1`, the inhibition was 13.1% (active).

Take `COCCn1c(SCC(=O)c2[nH]c(C)c(C(C)=O)c2C)nc2ccccc21`: the inhibition is 3.37%.

On to `O=C(CC(NC(=O)c1ccccc1Cl)c1ccccc1)NC1=NCCS1` (stereo not drawn), for which the inhibition is 2.83%.

Turning to `O=S(=O)(NCc1ccc(F)cc1)c1ccc2c(c1)OCCO2`, the inhibition is 4.82%.

Consider `Cc1ccc(-c2c(C)n([O-])c3c([n+]2=O)CCC3)o1`, for which the inhibition was 1.5%.

`CN1CCN(c2nc3ccccc3c(=O)n2-c2ccccc2)CC1`: the inhibition is 2.07%.

In the case of `Cc1ccc(-c2nc(C)sc2CC(=O)NCc2ccco2)cc1`, the inhibition was 14.4% (active).

For the molecule `O=C(CCCOc1ccc(Cl)cc1Cl)NCc1ccncc1`, the inhibition was 2.06%.

Regarding `COc1ccc(/C=N\NC(=O)c2cccc([N+](=O)[O-])c2)cc1Cn1cc([N+](=O)[O-])cn1`, the inhibition is -3.48%.

For `CCCCCCOC(=O)CCc1c(C)nc(N)[nH]c1=O`, the inhibition is 1.43%.

Consider `CCN(CC)CCC(C)OC(c1ccccc1)c1ccccc1` (stereo not drawn), for which the inhibition was -5.59%.

As to `O=C1NC(=O)N(c2ccccc2)C(=O)/C1=C/c1ccc(Sc2ccccc2)o1`, the inhibition is 19.6%.

For the molecule `COc1cc(C(=O)N2CCN=C2c2ccccc2)cc(OC)c1OC`, the inhibition was -4.46%.

For the molecule `CCOc1cc(CNCc2cccs2)ccc1OCC(=O)NC(C)(C)C`, the inhibition is 4.39%.

As for `O=C(Cn1nc(-c2ccccc2)ccc1=O)N1CCC2(CC1)OCCO2`, the inhibition was -1.66%.

For `CCOC(=O)c1cnc(SCC#N)nc1N`, the inhibition is 0.91%.

On to `COc1ccccc1N1CCN(C(=O)/C=C/c2c(Cl)nc3ccccn23)CC1`, for which the inhibition was 1.7%.

In the case of `CCCCCCNCc1c(F)cccc1Cl`, the inhibition is -1.27%.

Take `CC1(C)CC(=O)c2c(oc3cc(O)c(O)cc23)C1`: the inhibition was -1.56%.

As to `Nc1c(C(=O)N2CCOCC2)sc(=S)n1-c1ccccc1`, the inhibition is 13.9% (active).

As for `O=c1cc(O)c2c(=O)n(-c3ccccc3)c3c(c2o1)CCCCC3`, the inhibition is 13% (active).

As for `Cc1ccc(S(=O)(=O)C(C#N)c2nc3ccccc3nc2OCCO)cc1` (stereo not drawn), the inhibition was 2.66%.

For `Cc1ccc(S(=O)(=O)N2CCCOC2CNC(=O)C(=O)NC2CCCCC2)cc1` (stereo not drawn), the inhibition was -5.78%.

The values are drawn from PubChem BioAssay AID1376 (SRMLSC, 2008).
